{"source": "the OligoGym collection"}
{"biological_target": "RAET1E", "assay": "pooled miR-30 sensor sort-seq; sequence = guide strand", "details": "shRNA"}
{"sequence": "TTGTTGTCACTGTTGTACTGAA", "sensor-assay potency score (higher = more potent)": -0.561}
{"sequence": "TTCATGATTAATTACTGTCCAG", "sensor-assay potency score (higher = more potent)": -0.655}
{"sequence": "TTACTGGTGACACTGTCGGTTC", "sensor-assay potency score (higher = more potent)": -0.629}
{"sequence": "TCATGATTAATTACTGTCCAGG", "sensor-assay potency score (higher = more potent)": -0.855}
{"sequence": "TTCCATGTCTCCTTGATCTTAC", "sensor-assay potency score (higher = more potent)": -0.262}
{"sequence": "TTGACCATGTTGTTGTCACTGT", "sensor-assay potency score (higher = more potent)": 0.253}
{"sequence": "TTTATAGTGAAGTTGAAGCAAA", "sensor-assay potency score (higher = more potent)": -1.04}
{"sequence": "TATCTGAAGCATTTACTGGTGA", "sensor-assay potency score (higher = more potent)": 0.282}
{"sequence": "TTTGATGTCACAAAGGAGCATC", "sensor-assay potency score (higher = more potent)": -0.244}
{"sequence": "TTCACGTTGACAAAACATCTCG", "sensor-assay potency score (higher = more potent)": -0.11}
{"sequence": "TTGACAAAACATCTCGACTTGC", "sensor-assay potency score (higher = more potent)": -0.439}
{"sequence": "TTTACTGGTGACACTGTCGGTT", "sensor-assay potency score (higher = more potent)": 0.119}
{"biological_target": "RAI2", "assay": "pooled miR-30 sensor sort-seq; sequence = guide strand", "details": "shRNA"}
{"sequence": "TCAGCCTTGACTTCGCCGCTGG", "sensor-assay potency score (higher = more potent)": -0.358}
{"sequence": "TTGAGCTCTGGTGCGGAGCTTC", "sensor-assay potency score (higher = more potent)": -0.528}
{"sequence": "TTCTTTAACTTTATGCTCCGGT", "sensor-assay potency score (higher = more potent)": 0.268}
{"sequence": "TTTAACTTTATGCTCCGGTTTT", "sensor-assay potency score (higher = more potent)": -1.48}
{"sequence": "TTGAAGGAGAAGTTTTTGGTGG", "sensor-assay potency score (higher = more potent)": -0.107}
{"sequence": "TCGGATTGAGCTCTGGTGCGGA", "sensor-assay potency score (higher = more potent)": -0.201}
{"sequence": "TTTCTTTAACTTTATGCTCCGG", "sensor-assay potency score (higher = more potent)": -0.775}
{"sequence": "TTGTTGTGGATGGTACTGGAGG", "sensor-assay potency score (higher = more potent)": -0.912}
{"sequence": "TCGACAGAGACAATGACCTTGG", "sensor-assay potency score (higher = more potent)": -0.196}
{"sequence": "TTCAGAACTCTGAGGCACCGGG", "sensor-assay potency score (higher = more potent)": -0.474}
{"sequence": "TTTTCAGCCTTGACTTCGCCGC", "sensor-assay potency score (higher = more potent)": -0.377}
{"sequence": "TTTATAAAACCAATGCACCTTT", "sensor-assay potency score (higher = more potent)": -0.626}
{"biological_target": "RANBP9", "assay": "pooled miR-30 sensor sort-seq; sequence = guide strand", "details": "shRNA"}
{"sequence": "TTTCTTTCAAGTAAACTTGGGT", "sensor-assay potency score (higher = more potent)": -0.134}
{"sequence": "TACTACAACTTTCAAAACCTGA", "sensor-assay potency score (higher = more potent)": -0.44}
{"sequence": "TTCGGTGTCACAATCTTCCATT", "sensor-assay potency score (higher = more potent)": -0.713}
{"sequence": "TAGCTGAACTTGTCCTTCGGGC", "sensor-assay potency score (higher = more potent)": -0.541}
{"sequence": "TTGGACTACTAAAAGGTCGAGG", "sensor-assay potency score (higher = more potent)": -0.167}
{"sequence": "TAACTGTCTTGAGACTTTGGAC", "sensor-assay potency score (higher = more potent)": -0.743}
{"sequence": "TTTTGTATCATGGTCTGCCATT", "sensor-assay potency score (higher = more potent)": -1.46}
{"sequence": "TTGCTTGCAGCTCTCGTCCAAA", "sensor-assay potency score (higher = more potent)": -0.93}
{"sequence": "TAATTCTTCTAGAACGGTCTGG", "sensor-assay potency score (higher = more potent)": 0.443}
{"sequence": "TAACAGGATAACTGTCTTGAGA", "sensor-assay potency score (higher = more potent)": -1.15}
{"sequence": "TAGTAGACTGAATGCATCCTTC", "sensor-assay potency score (higher = more potent)": -0.448}
{"biological_target": "RANGAP1", "assay": "pooled miR-30 sensor sort-seq; sequence = guide strand", "details": "shRNA"}
{"sequence": "TAGGAAGGCAGAGACCACCTTC", "sensor-assay potency score (higher = more potent)": 0.359}
{"sequence": "TTAGGGTCCAGAATCTTCCGTG", "sensor-assay potency score (higher = more potent)": 0.289}
{"sequence": "TAATCACATCTTTAGCATCTTC", "sensor-assay potency score (higher = more potent)": -0.22}
{"sequence": "TCACATCTTTAGCATCTTCTGC", "sensor-assay potency score (higher = more potent)": -0.932}
